Records with an inconclusive call do not appear. A call without a number means that no potency is given here. Activity calls are given as the source filed them. Unless noted, the call rests on the fitted dose curve; in most records, active means well fitted curve in the direction sought with a large enough effect in the repeat runs; inconclusive means weak or mixed curves; inactive means no such curve, though single readings can be large; an effect the other way counts as inactive or inconclusive.
Experiments:
[1] = target: Progesterone receptor (Homo sapiens) (UniProt P06401); assay: qHTS assay to identify small molecule agonists of the progesterone receptor (PR) signaling pathway (AID 1346784; calls by dose curve; further: nearly all actives have a fitted effect of over 30% in size; further: potency means the concentration at half of the fitted maximal effect)
Chain of Progesterone receptor (Homo sapiens) (P06401 whole entry, looked up): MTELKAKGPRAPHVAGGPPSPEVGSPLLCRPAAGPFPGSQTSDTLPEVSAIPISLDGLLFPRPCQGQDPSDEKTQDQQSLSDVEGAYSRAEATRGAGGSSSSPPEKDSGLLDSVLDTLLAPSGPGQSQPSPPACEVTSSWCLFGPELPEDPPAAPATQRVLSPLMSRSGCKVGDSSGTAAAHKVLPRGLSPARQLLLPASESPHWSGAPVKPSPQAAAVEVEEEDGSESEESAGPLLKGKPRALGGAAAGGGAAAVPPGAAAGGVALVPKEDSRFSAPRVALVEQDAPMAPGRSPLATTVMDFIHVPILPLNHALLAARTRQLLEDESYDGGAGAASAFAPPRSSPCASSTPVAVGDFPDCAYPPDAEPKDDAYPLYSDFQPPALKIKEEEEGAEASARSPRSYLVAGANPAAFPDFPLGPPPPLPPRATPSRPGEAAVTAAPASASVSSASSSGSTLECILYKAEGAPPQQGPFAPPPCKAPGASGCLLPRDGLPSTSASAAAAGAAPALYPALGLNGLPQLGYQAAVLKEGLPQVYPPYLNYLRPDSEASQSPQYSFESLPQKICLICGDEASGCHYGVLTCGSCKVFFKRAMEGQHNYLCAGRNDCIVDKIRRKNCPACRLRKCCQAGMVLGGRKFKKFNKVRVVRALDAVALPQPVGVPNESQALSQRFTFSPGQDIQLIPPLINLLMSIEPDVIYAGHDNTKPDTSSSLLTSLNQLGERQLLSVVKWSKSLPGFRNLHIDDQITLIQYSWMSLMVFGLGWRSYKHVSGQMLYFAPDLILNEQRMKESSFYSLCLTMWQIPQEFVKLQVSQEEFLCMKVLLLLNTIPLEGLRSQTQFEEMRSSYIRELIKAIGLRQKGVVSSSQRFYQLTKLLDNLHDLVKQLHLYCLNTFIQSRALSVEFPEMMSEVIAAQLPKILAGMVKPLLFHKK
In short: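 HEK 293T PR-UAS-bla reporter cells, 2% charcoal-stripped FBS; 6 hr settle at 37C/5% CO2, compound (DMSO) 16 hr, LiveBLAzer B/G FRET substrate 2 hr RT, fluorescence intensity read.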

[2] = target: Progesterone receptor (Homo sapiens) (UniProt P06401); assay: qHTS assay to identify small molecule antagonists of the progesterone receptor (PR) signaling pathway (AID 1346795; active means well fitted inhibition curve with a large enough effect in the signal ratio in the repeat runs, not every such curve was filed as active; the % refers to the signal ratio; further: potency means the concentration at half of the fitted maximal effect)
In short: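 Beta-lactamase reporter, HEK293T PR-UAS-bla line; 2% charcoal-stripped FBS; 6 hr pre-incubation, 37C/5% CO2. Compound + R5020 1 nM final, 16 hr. LiveBLAzer B/G FRET substrate, 2 hr RT; fluorescence intensity read.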

[3] = qHTS assay to identify small molecule antagonists of the progesterone receptor (PR) signaling pathway - cell viability counter screen (AID 1346798); further: nearly all actives have a fitted effect of over 50% in size; further: potency means the concentration at half of the fitted maximal effect
In short: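 Luminescence readout (CellTiter-Glo, 30 min, RT) of viability in PR-UAS-bla HEK293T cells exposed to compound and R5020 agonist for 16 hr at 37C, 5% CO2; run in the same wells as the beta-lactamase reporter read.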

[4] = qHTS assay to identify small molecule agonists of the progesterone receptor (PR) signaling pathway - cell viability counter screen (AID 1346799; calls by dose curve; further: nearly all actives have a fitted effect of over 45% in size; further: potency means the concentration at half of the fitted maximal effect)
In short: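 HEK293T PR-UAS-bla, 3,000 cells/well, 2% charcoal-stripped FBS; 6 h settle, compound 16 h at 37C/5% CO2; LiveBLAzer 2 h RT, then CellTiter-Glo 30 min RT, luminescence read.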

[5] = qHTS assay to identify small molecule antagonists of the TGF-beta/Smad signaling pathway - cell viability counter screen (AID 1346824); further: nearly all actives have a fitted effect of over 50% in size
In short: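 SBE-bla HEK 293T cells were plated overnight at 37 C, then given compounds in DMSO plus TGF-beta1 (added as 0.25 ng/mL solution) for 5 hr. After the bla read, CellTiter-Glo was added to the same wells and luminescence read after 30 min at room temperature.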

[6] = Human pregnane X receptor (PXR) small molecule agonists, qHTS cell viability counter screen (AID 1346977); further: nearly all actives have a fitted effect of over 50% in size; further: potency means the concentration at half of the fitted maximal effect
In short: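 Fluorescence read-out (CellTiter-Fluor) of viability in PXR-Luc HepG2 cells, multiplexed with the luciferase agonist read. Compounds in DMSO added after 5hr plating; 24hr total exposure at 37C, 5% CO2.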

[7] = qHTS assay to identify small molecule agonists of the TGF-beta/Smad signaling pathway - cell viability counter screen (AID 1346829); further: top concentration of the series differs between compounds; nearly all actives have a fitted effect of over 45% in size
In short: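 Cytotoxicity counter screen: CellTiter-Glo luminescence (30 min, room temperature) measured in the SBE-bla HEK 293T reporter wells after 5 hr compound treatment at 37 C and the 2 hr substrate step.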

[8] = qHTS assay to identify small molecule agonists of the TGF-beta/Smad signaling pathway (AID 1346859; active means well fitted activation curve with a large enough effect in the signal ratio in the repeat runs, not every such curve was filed as active; the % refers to the signal ratio; further: series mostly up to about 77 µM)
In short: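 Read-out: fluorescence at 460 and 530 nm (405 nm excitation) after a 2 hr room-temperature incubation with beta-lactamase FRET substrate. SBE-bla HEK 293T cells had been treated with test compounds for 5 hr at 37 C.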

[9] = target: Thyrotropin-releasing hormone receptor (Homo sapiens) (UniProt P34981); assay: qHTS assay to identify small molecule antagonists of the thyrotropin-releasing hormone receptor (TRHR) signaling pathway (AID 1346877; active means well fitted inhibition curve with a large enough effect in the repeat runs, not every such curve was filed as active; further: series mostly up to about 51 µM)
Chain of Thyrotropin-releasing hormone receptor (Homo sapiens) (P34981 whole entry, looked up): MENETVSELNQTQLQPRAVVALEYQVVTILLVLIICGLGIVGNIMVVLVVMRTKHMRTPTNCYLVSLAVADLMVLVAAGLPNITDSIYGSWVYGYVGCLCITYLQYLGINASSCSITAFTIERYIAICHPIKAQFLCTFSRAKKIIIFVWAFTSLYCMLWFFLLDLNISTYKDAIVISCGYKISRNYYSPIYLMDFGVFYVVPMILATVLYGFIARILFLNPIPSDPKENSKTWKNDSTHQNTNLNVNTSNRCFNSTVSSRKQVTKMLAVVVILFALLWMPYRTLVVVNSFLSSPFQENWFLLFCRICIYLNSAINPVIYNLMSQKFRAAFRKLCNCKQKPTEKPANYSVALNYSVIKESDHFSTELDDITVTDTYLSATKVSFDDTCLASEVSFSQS
In short: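 Antagonism is measured as suppression of the calcium response to 1 nM TRH in TRHR-HEK293 cells that have been dye-loaded for 2 h at 37 °C after overnight plating. Each compound is tested at 15 concentrations in triplicate.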

[10] = target: Thyrotropin-releasing hormone receptor (Homo sapiens) (UniProt P34981); assay: qHTS assay to identify small molecule agonists of the thyrotropin-releasing hormone receptor (TRHR) signaling pathway (AID 1346891; calls by dose curve;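 further: HEK293 cells expressing TRHR with calcium dye readout; series mostly up to about 58 µM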)
In short: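 HEK293/TRHR cells, 1500 per well, 18 h 37 °C; Ca dye 2 h 37 °C; pin-tool compound addition (agonist mode); kinetic fluorescence 3 min, 1 s reads; 15 concentrations, triplicate.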

Row | Structure (SMILES) | Potency [1] | Potency [2] | Potency [3] | Potency [4] | outcome [5] | Potency [6] | Potency [7] | Potency [8] | outcome [9] | outcome [10]
1 | CC(=O)OC(C)C[N+](C)(C)C (configuration not stated) | inactive | inactive | inactive | inactive | inactive | inactive | – | – | – | –
2 | CCC(=O)OCc1ccc(OC)cc1 | inactive | inactive | inactive | inactive | – | inactive | inactive | inactive | inactive | inactive
3 | Cc1cn([C@H]2C[C@H](F)[C@@H](CO)O2)c(=O)[nH]c1=O | inactive | inactive | inactive | inactive | inactive | inactive | – | inactive | – | –
4 | CCN(CC)CCOc1ccccc1C(=O)CCc1ccccc1 | inactive | inactive | 11.9 µM (active) | – | inactive | – | inactive | inactive | inactive | inactive
5 | CC(C)N(C)C | inactive | inactive | inactive | inactive | – | inactive | – | inactive | inactive | inactive
6 | CC(C)CC(O)CC(C)C | inactive | inactive | inactive | – | inactive | inactive | inactive | inactive | inactive | inactive
7 | CCOCCC(=O)OCC | inactive | inactive | inactive | inactive | inactive | inactive | – | inactive | inactive | inactive
8 | O=S(=O)(Cl)c1c(Cl)cccc1Cl | inactive | inactive | inactive | – | inactive | inactive | inactive | inactive | inactive | inactive
9 | O=C(c1ccccc1)c1ccc(O)cc1 | inactive | 43.8 µM (active) | inactive | – | inactive | inactive | inactive | inactive | inactive | inactive
10 | CCCCC(CC)COS(=O)(=O)O (configuration not stated) | inactive | inactive | inactive | inactive | – | inactive | inactive | inactive | inactive | inactive
11 | CCCCCCCC(=O)OCCCCCC | inactive | inactive | inactive | – | inactive | inactive | inactive | inactive | inactive | inactive
12 | CCN(CC)c1ccc(C(=C2C=CC(=[N+](CC)CC)C=C2)c2ccc(S(=O)(=O)O)cc2S(=O)(=O)[O-])cc1 | inactive | inactive | 30.6 µM (active) | 24.3 µM (active) | – | 15.4 µM (active) | – | – | inactive | inactive
13 | CCCCCCC(O)CCOC(C)=O (configuration not stated) | inactive | inactive | inactive | inactive | inactive | inactive | – | – | inactive | inactive
14 | Cc1ccc(N(CCO)CCO)cc1 | inactive | inactive | inactive | inactive | inactive | inactive | – | inactive | – | –
15 | O=C(O)c1ccc(O)cc1O | inactive | inactive | inactive | – | inactive | inactive | inactive | inactive | inactive | inactive
16 | CC(O)Cn1cnc2c1c(=O)n(C)c(=O)n2C (configuration not stated) | inactive | inactive | inactive | – | inactive | inactive | inactive | inactive | inactive | inactive
17 | O=C(C(=O)c1ccco1)c1ccco1 | 2.75 µM (active) | inactive | inactive | – | inactive | inactive | – | inactive | – | –
18 | Nc1ccc(S(=O)(=O)NCc2ccccc2)cc1 | inactive | inactive | inactive | – | inactive | inactive | inactive | – | inactive | inactive
19 | CCOc1ncc(F)c(=O)[nH]1 | inactive | inactive | inactive | – | inactive | inactive | inactive | – | inactive | inactive
20 | C=C(C)C(=O)OCCC(F)(F)C(F)(F)C(F)(F)C(F)(F)C(F)(F)C(F)(F)F | inactive | inactive | – | inactive | inactive | inactive | inactive | inactive | inactive | inactive
21 | Cc1ccccc1S(N)(=O)=O | inactive | inactive | – | inactive | inactive | inactive | inactive | inactive | inactive | inactive
